Hits are enriched below; roughly 2.9% of the tested compounds scored in any of these assays.
Pol iota inh: qHTS for Inhibitors of Polymerase Iota | DNA polymerase iota (Homo sapiens), Q9UNA4 | Pol iota fluorescent replication assay, 10 min | Potency, µM (doses to about 115 µM), usual class: inhibitors | actives 1% (n = 390,000) | AID 588590, 2011
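Pol iota at 10 nM preincubated 15 min with compounds at room temperature; reaction started with fluorescent substrate, 50 nM final. Fluorescence read kinetically at 0 and 10 min; buffer-only wells as negative control.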
Pol beta inh: qHTS Assay for Inhibitors of DNA Polymerase Beta | P06746 | Pol beta primer extension/strand displacement, fluorescence kinetic | Potency, µM (series often up to 114 µM), usual class: inhibitors | actives 1.3% (n = 340,000)
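Preincubation: enzyme (10 nM) with compound, 15 min, RT. Reaction: substrate added to 50 nM final. Reads: 0 and 10 min. Analysis: normalized, Hill fit.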
Pol eta inh-1: qHTS for Inhibitors of Polymerase Eta | DNA polymerase eta (Homo sapiens), Q9Y253 | recombinant Pol eta, fluorescent DNA replication assay | Potency, µM (titrated, usually from 114 µM), actives largely listed as inhibitors | actives 1.2% (n = 390,000) | AID 588591, 2011
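Pol eta at 10 nM preincubated with compounds 15 min at room temperature; reaction started with fluorescent substrate (50 nM final) and read kinetically at 0 and 10 min.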
Pol kappa inh-1: qHTS for Inhibitors of Polymerase Kappa | DNA polymerase kappa (Homo sapiens), Q9UBT6 | purified Pol kappa, fluorescent DNA synthesis assay, 10 min | Potency, µM (titrated, usually from 107 µM), most hits filed as inhibitors | actives 0.53% (n = 400,000)
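Readout: fluorescence, taken kinetically at 0 and 10 min. Conditions: 10 nM Pol kappa, 15 min RT compound preincubation, 50 nM substrate final. Controls: enzyme-free buffer wells.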
PI5P4K alpha inh: qHTS for Inhibitors of phosphatidylinositol 5-phosphate 4-kinase (PI5P4K); PI5P4Kalpha enzyme, ADP-Glo luminescence, 60 min; hits give low values; max response, %; actives 1.2% (n = 330,000); active means max response of -50% or lower; inconclusive means between -30% and -50%; inactive means -30% or higher; further: value at the top dose of about 77 µM
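Reactions run in 0.038 M HEPES pH 7.4, 0.28 mM EGTA, 0.1% CHAPS and 5% DMSO, with PI5P4Kalpha, substrate, compound and 5 microM ATP final, one hour at room temperature. Readout is ADP-Glo luminescence.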
12-LOX inh: Primary qHTS assay for inhibitors of human arachidonate 12S-lipoxygenase (ALOX12): Round 2 | Polyunsaturated fatty acid lipoxygenase ALOX12 (Homo sapiens), P18054 | purified 12hLO, xylenol orange hydroperoxide absorbance | Potency, µM (series often up to 108 µM), usual class: inhibitors | actives 1.1% (n = 580,000) | AID 1671190, 2021
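Purified human 12hLO (150 nM final) in 25 mM Hepes, 0.01% Triton X-100, pH 7.0 was preincubated 15 min at room temperature with compound. Then 40 uM arachidonic acid was added, 30 min. Hydroperoxide was read by Fe-XO absorbance ratio 573/405 nm.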
TbPGK inh: qHTS for inhibitors of Phosphogylcerate Kinase: Hit Validation Screen; TbPGK coupled GAPDH assay, Kinase-Glo luminescence; AID 686980, 2013; shares compounds with Pol kappa inh-1; actives 79% (n = 500); Potency, µM (titrated, usually from 57.5 µM), most hits filed as inhibitors; further: nearly all actives have a fitted effect of over 65% in size
POLI cherry-pick: qHTS for Inhibitors of Polymerase Iota: Confirmatory Assay for Cherry-picked Compounds; shares compounds with Pol kappa inh-1; Pol iota primer extension, TAMRA/BHQ fluorescence; Potency, µM, hits mostly inhibitors; actives 77% (n = 1,500)
Pol kappa inh-2: qHTS for Inhibitors of Polymerase Kappa: Confirmatory Assay for Cherry-picked Compounds; shares compounds with Pol eta inh-1; purified Pol-kappa, fluorescent strand-displacement substrate; Potency, µM, hits mostly inhibitors; actives 76% (n = 920)
Pol eta inh-2: qHTS for Inhibitors of Polymerase Eta: Confirmatory Assay for Cherry-picked Compounds | shares compounds with Pol eta inh-1 | Pol eta primer extension, TAMRA/BHQ fluorescence, 10 min | Potency, µM, hits mostly inhibitors | actives 64% (n = 2,600)
ADP-Glo counter: qHTS for Inhibitors of PI5P4K: ADP-Glo counter assay | shares compounds with PI5P4K alpha inh | ADP-Glo detection counter-screen, luciferase luminescence, no enzyme | Potency, µM (top dose mostly 76.9 µM), hits mostly inhibitors | 1,100 tested, under 10 active
Of the large screens only hits and unclear results are named; the others gave an inactive call (follow-up assays come after a bar, where shown). Unless noted, the call rests on the fitted dose curve; in most records, active means well fitted curve in the direction sought with a large enough effect; inconclusive means small, poorly fitted or top-dose-only effect, or another doubt; inactive means no such curve, though single readings can be large; an effect the other way counts as inactive or inconclusive.

Nc1ccc(S(=O)(=O)Nc2cnc3ccccc3n2)cc1	none
Oc1c(N=Nc2ccc(F)cc2)ccc2ccccc12	none
CC(=O)c1ccc(S(=O)(=O)Nc2cccc(-n3cnnn3)c2)cc1	Pol iota inh 20µM, Pol beta inh inconclusive, Pol eta inh-1 7.9µM, Pol kappa inh-1 inconclusive, PI5P4K alpha inh -67 | POLI cherry-pick 75 | Pol eta inh-2 30 | ADP-Glo counter inactive
COc1ccc(S(=O)(=O)N2CCOCC2)cc1NC(=O)c1cccc(-n2cccc2)c1	Pol iota inh 7.1µM, Pol eta inh-1 2.5µM, Pol kappa inh-1 40µM, PI5P4K alpha inh -74 (no result: Pol beta inh) | POLI cherry-pick inconclusive | ADP-Glo counter inactive
O=S(=O)(c1cccc2ccccc12)N1CCCC(CO)(Cc2cccc(Cl)c2)C1 (centres undefined)	none (no result: Pol iota inh, Pol beta inh, Pol eta inh-1, Pol kappa inh-1, PI5P4K alpha inh)
O=C(CCSc1ccc(Cl)cc1)Oc1ccc2ccc(=O)oc2c1	none (no result: Pol iota inh, Pol beta inh, Pol eta inh-1, Pol kappa inh-1, PI5P4K alpha inh)
Cc1cc2[nH]c3c4ccccc4nc(C)c3c2cc1C	Pol iota inh 14µM, Pol kappa inh-1 79µM, PI5P4K alpha inh -52, 12-LOX inh inconclusive (no result: Pol beta inh) | POLI cherry-pick 42 | ADP-Glo counter inactive
O=C(OCCOc1ccc(F)cc1)c1n[nH]c(=O)c2ccccc12	none (no result: Pol iota inh, Pol beta inh, Pol eta inh-1, Pol kappa inh-1, PI5P4K alpha inh)
Cc1c(CC(=O)O)c(=O)oc2c(C)c3occ(-c4ccc(Br)cc4)c3cc12	Pol beta inh 22µM, Pol eta inh-1 inconclusive, PI5P4K alpha inh -51, 12-LOX inh inconclusive | POLI cherry-pick 42 | Pol eta inh-2 76 | ADP-Glo counter inactive
Nn1c(SCC(=O)NCCN2C(=O)CSC2=O)nnc1-c1ccc(OC(F)F)cc1	none (no result: Pol beta inh)
O=C(COC(=O)C1CC2C=CC1C2)NCc1ccco1 (centres undefined)	Pol iota inh 14µM, Pol beta inh 16µM, Pol eta inh-1 8.9µM, Pol kappa inh-1 40µM, PI5P4K alpha inh -74 | POLI cherry-pick 42 | Pol eta inh-2 48 | ADP-Glo counter inactive
COc1cccc(NC(=O)CN(C)C(=O)c2cc3c(s2)CCC3)c1	Pol iota inh 22µM, Pol eta inh-1 3.5µM, Pol kappa inh-1 32µM, PI5P4K alpha inh -71, 12-LOX inh inconclusive (no result: Pol beta inh) | POLI cherry-pick 34 | Pol eta inh-2 76 | ADP-Glo counter inactive
COc1ccc(/C=C/C(=O)NCCCc2ccccc2)cc1OC	none
COCCN(C(=O)COC(=O)c1cc2c(s1)CCC2)c1c(N)n(Cc2ccccc2)c(=O)[nH]c1=O	Pol iota inh 3.2µM, Pol eta inh-1 0.71µM, Pol kappa inh-1 4.5µM, PI5P4K alpha inh -87, 12-LOX inh inconclusive (no result: Pol beta inh) | TbPGK inh 0.82µM | POLI cherry-pick 1.9 | Pol eta inh-2 2.1 | ADP-Glo counter inactive
COc1ccc(C2NC(=O)N(CCCC(=O)O)C(C)=C2C(=O)OCc2ccccc2)cc1 (centres undefined)	none (no result: Pol iota inh, Pol beta inh, Pol eta inh-1, Pol kappa inh-1, PI5P4K alpha inh)
COc1ccc2c(c1)c(=O)oc1c(C)c(OCc3cc(C(=O)O)oc3C)ccc12	Pol iota inh 35µM, Pol beta inh 35µM, Pol eta inh-1 14µM, Pol kappa inh-1 79µM, PI5P4K alpha inh -68, 12-LOX inh inconclusive | POLI cherry-pick inconclusive | Pol eta inh-2 inconclusive | ADP-Glo counter inactive
CCCC[C@@H]1C[C@H]1[C@@H](NC(=O)c1ccccc1)c1ccccc1C(F)(F)F	none
CCc1nc2sc3ccccc3c(=O)c2c(=O)n1Cc1ccco1	Pol iota inh 16µM, Pol beta inh 20µM, Pol eta inh-1 32µM, Pol kappa inh-1 50µM, PI5P4K alpha inh -68 | POLI cherry-pick inconclusive | ADP-Glo counter inactive
COc1ccccc1CNC(=O)C12CCC(=O)N1CCS2 (centres undefined)	none (no result: Pol iota inh, Pol beta inh, Pol eta inh-1, Pol kappa inh-1, PI5P4K alpha inh)
COc1ccccc1Nc1c2c(nc3ccc(NC(=O)/C=C/c4cccc(OC)c4OC)cc13)CCCC2	Pol kappa inh-1 inconclusive (no result: PI5P4K alpha inh) | Pol kappa inh-2 0.84
O=C(N/N=C/c1ccncc1)c1cccc(NC(=O)c2ccc(Cl)cc2)c1	Pol iota inh inconclusive, Pol beta inh 45µM | Pol kappa inh-2 inconclusive
